M1 PAM = potentiates human M1 receptor response to acetylcholine; P11229; CHO-K1 hM1, Fluo-8 calcium fluorescence, ACh EC20; 0% = ACh EC20, 100% = maximal ACh; activation, % at 3 µM; 360,000 tested, 0.088% active; AID 588819; in the data active = activation above about 19%, passing the limit was not always enough
Target sequence (P11229 whole entry, looked up): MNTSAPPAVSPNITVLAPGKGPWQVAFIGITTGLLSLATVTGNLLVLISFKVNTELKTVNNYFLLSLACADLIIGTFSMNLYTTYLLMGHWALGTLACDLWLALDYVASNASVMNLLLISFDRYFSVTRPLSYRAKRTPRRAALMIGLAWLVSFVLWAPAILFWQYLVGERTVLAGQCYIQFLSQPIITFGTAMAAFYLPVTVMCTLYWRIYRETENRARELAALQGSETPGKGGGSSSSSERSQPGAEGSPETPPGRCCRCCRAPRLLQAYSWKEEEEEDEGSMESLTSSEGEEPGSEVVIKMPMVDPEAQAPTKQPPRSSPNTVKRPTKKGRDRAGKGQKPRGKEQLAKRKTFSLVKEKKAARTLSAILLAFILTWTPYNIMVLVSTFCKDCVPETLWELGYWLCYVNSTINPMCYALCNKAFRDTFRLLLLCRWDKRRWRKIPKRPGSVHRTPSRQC
CHO-K1 Ca ag = counter-screen for M1 agonists: effect in parental CHO-K1 cells; Fluo-8 calcium fluorescence; scaled to maximal ATP response, vehicle zero; activation, % at 3 µM; 360,000 tested, 0.48% active; AID 602248; in the data active = activation above about 15%;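 note: untransfected CHO-K1 host cells lacking M1 receptor as counterscreen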
CHRM1 agonist = agonists of human M1 muscarinic receptor | P11229 | CHO-K1 hM1, Fluo-8 calcium fluorescence, agonist mode; 0% DMSO, 100% acetylcholine EC100 | activation, % at 3 µM | 360,000 tested, 0.33% active;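 active = activation above the run's mean compound activation plus 3 SD, cut at about 16% in these data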;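 note: peak over basal fluorescence ratio within a 140 s kinetic read after compound addition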
CHO-K1 Ca PAM = nonselective activator or artifact in parental CHO-K1 calcium assay | 360,000 tested, 0.02% active | AID 602247 | ATP EC20, Fluo-8 calcium fluorescence; 0% at ATP EC20, 100% at ATP max | activation, % at 3 µM;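 active = activation above the run cutoff, the mean activation of all test compounds plus 3 SD, cut at about 40% in these data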;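 note: peak over basal fluorescence ratio in a 140 s read after ATP addition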
CHRM1 antagonist = antagonists of human M1 muscarinic receptor | P11229 | CHO-K1 hM1, Fluo-8 calcium fluorescence, ACh EC80 antagonist | inhibition, % at 3 µM | 360,000 tested, 1.3% active | AID 588852;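 active = percent inhibition above its own plate's cutoff, namely the mean of that plate's compound wells plus 3 SD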;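 note: peak over basal fluorescence ratio during 140 s after agonist addition; 0% = ACh EC80 plus DMSO and 100% = DMSO alone without agonist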
CHO-K1 Ca antag = M1 antagonist counterscreen hit in parental CHO-K1 cells | inhibition, % at 3 µM | ATP-induced calcium, Fluo-8 fluorescence | 360,000 tested, 0.6% active;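 active = inhibition above a per-plate cutoff, the plate's mean sample inhibition plus 3 SD, cut at about 24% in these data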;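 note: 0% = DMSO plus EC80 ATP and 100% = DMSO alone without ATP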
Active calls of the source: *; . = no result given. Compounds with a hit are over-represented: about 2.4% of the library has one in this group of screens.

SMILES | M1 PAM | CHO-K1 Ca ag | CHRM1 agonist | CHO-K1 Ca PAM | CHRM1 antagonist | CHO-K1 Ca antag
O=C(Nc1ccccc1Cl)c1cc(C2CCCCN2C(=O)C2CCCCC2)on1 (stereo not drawn) | -3 | 0 | -8 | 0 | -8 | -4
COc1cc2c(NCCCCCO)ncnc2c(OC)c1OC | 6 | 0 | -4 | 1 | -16 | 10
CCOc1ccc(NCc2cccn2-c2nnc(N3CCC(C(=O)NCCCN4CCCCC4)CC3)s2)cc1 | -21 | 0 | -5 | 3 | 63* | -11
CC(C)Nc1nc(NC(C)C)nc(NS(=O)(=O)c2ccc(N)cc2)n1 | -5 | 0 | -4 | 2 | 1 | -7
CS(=O)(=O)N1CCCC(c2nc(-c3ccc(S(=O)(=O)NCc4ccccc4)cc3)no2)C1 (stereo not drawn) | -18 | 15 | 3 | -14 | 36* | 34*
CC(C)(C)OC(=O)NCCCCCc1cn([C@@H](CO)C(=O)NCCCCCCCCCCC(=O)N2CCN(C(=O)OC(C)(C)C)CC2)nn1 | -36 | 18* | -3 | -14 | 74* | 23
CC(C)CC(C(=O)Oc1ccc2c3c(c(=O)oc2c1)CCC3)N1C(=O)c2ccccc2C1=O (stereo not drawn) | 5 | 0 | -1 | 12 | -12 | -7
COc1ccc(C(CCNCc2ccc(OC(C)C)cc2)C(C)C)cc1 (stereo not drawn) | -17 | 9 | -2 | -13 | 36* | 12
COCc1cc([C@@H]2C[C@H]3CN(c4ccccc4)C(=O)[C@]34CCCN24)ccc1OC | -30 | 0 | -10 | -3 | 57* | 8
CCCCC(c1nnnn1C(C)C)N1CCN(C(=O)c2ccco2)CC1 (stereo not drawn) | 11 | -1 | 3 | 0 | -2 | 1
C[C@H](CO)N1C[C@H](C)[C@@H](CN(C)C(=O)Nc2ccccc2)Oc2c(NS(=O)(=O)c3ccccc3)cccc2C1=O | -4 | 0 | -4 | 6 | 1 | -1
CC1CCN(S(=O)(=O)c2ccc(NC(=O)C3CCN(C(=O)c4ccco4)CC3)cc2)CC1 | 2 | 4 | -5 | 2 | -9 | -13
CC(C)c1ccc(NNC(=O)C2CCC2)cc1 | 11 | 1 | -1 | 17 | -12 | -10
O=C(NCc1cccnc1)C(=O)NCC1OCCN1S(=O)(=O)c1ccccc1 (stereo not drawn) | -9 | 0 | -6 | 9 | 11 | -2
C=CCn1c(SCC(=O)NC2CC2)nnc1C1CC1 | -1 | 1 | -1 | 1 | 1 | -7
O=C1NC[C@@H](c2ccccc2)OC(=O)[C@H](Cc2ccc(F)cc2)C/C=C\C[C@H]1CC(=O)N(CCO)Cc1ccccc1 | -8 | 5 | -6 | -13 | 16 | 10
O=C(NC1CCCCCC1)C1CC(=O)N(c2ccc(Cl)cc2)C1 (stereo not drawn) | 7 | 2 | -3 | 5 | -4 | -17
CN1CCN(C2Cc3ccccc3Sc3ccc(Cl)cc32)CC1 (stereo not drawn) | -22 | 7 | -3 | -4 | 74 | 20
CCCCCCCCCCCCCCCC[N+](C)(C)CCl | -21 | 0 | -7 | 18 | 43* | -13
CCCCn1c(=O)nc2n(-c3ccc(C)cc3)c3ccccc3cc-2c1=O | -2 | 0 | -4 | 11 | 3 | -4
COc1cccc(NC(=O)CSCc2nc3sc(C)c(C)c3c(=O)[nH]2)c1 | 9 | 0 | -4 | -7 | -10 | -7
Cc1occc(=O)c1OC(=O)Nc1ccc(Cl)c(Cl)c1 | -15 | 12 | 2 | 6 | 26 | 29*
CCOC(=O)c1[nH]c2ccc(OC)cc2c1NC(=O)CN1CCC2(CC1)OCCO2 | 5 | 1 | -1 | 5 | -3 | -3
CCC(=O)N1N=C(c2cccs2)CC1c1ccco1 (stereo not drawn) | 4 | -1 | -11 | 1 | -2 | 11
CCOc1ccc(S(=O)(=O)Nc2cnc3ccccc3c2)cc1 | 0 | 14 | 3 | 1 | 15 | 25*
SMILES | M1 PAM | CHO-K1 Ca ag | CHRM1 agonist | CHO-K1 Ca PAM | CHRM1 antagonist | CHO-K1 Ca antag
COc1ccc(Br)c(C(=O)N2CCCC2(C)C(=O)NCC(C)C)c1 (stereo not drawn) | 16 | -1 | 0 | -16 | -1 | 27*
COCCCNc1ccn2nc(-c3ccccc3)cc2n1 | 5 | 1 | -2 | 2 | -17 | -1
CCN=C(NCC)SC1CC(=O)N(c2ccccc2)C1=O (stereo not drawn) | -17 | 6 | 3 | -2 | 25* | 20
O=C(O)Cc1ccc(NC(=O)COc2ccc3ccccc3c2)cc1 | -7 | 0 | -2 | -5 | 8 | 2
COc1ccc(C(=O)OCC(=O)N2CCCCCC2)cc1S(=O)(=O)N1CCOCC1 | 7 | 1 | -1 | 25 | -7 | -8
CC(=O)c1c(C)[nH]c(C(=O)COc2cc(C)ccc2C(C)C)c1C | -10 | 8 | 1 | -2 | 36* | 24
CCN(CC)c1nc(C=Cc2ccc(N(C)C)cc2)c2nccnc2n1 | -15 | 45* | 33* | -3 | 46* | 44*
CC(C)(C)c1cc(C(=O)NNC(=O)Nc2ccccc2)n(Cc2ccccc2)n1 | 4 | 5 | -2 | 6 | -8 | 2
Cc1ccc(NC2=NC(c3ccc(F)cc3)n3c(nc(C)cc3=O)N2)c(C)c1 (stereo not drawn) | -14 | 0 | -7 | -4 | 37* | 9
COc1ccc(CCNC(=O)c2cc(=O)c3cc(C)ccc3o2)cc1OC | 4 | 17* | 0 | -6 | -7 | -7
COc1ccc(OC)c(C(=O)N2CCC(C(=O)c3ccc(F)cc3)CC2)c1 | -3 | 1 | 0 | -7 | 12 | 24*
COC(=O)c1cc(NC(=O)Nc2ccccc2)ccc1Cl | -12 | 16* | 3 | 1 | 22 | 12
Cc1ccc(OCC(=O)Nc2c3c(nn2C(C)(C)C)CS(=O)(=O)C3)cc1 | 4 | 7 | -3 | 10 | -1 | 7
CC(C)Oc1cccc(-c2cc(C(=O)N3CCN(S(C)(=O)=O)CC3)c3ccccc3n2)c1 | 0 | 5 | 4 | 15 | -3 | 7
CCCCCCCCNCCS(=O)(=O)NN1CCOCC1 | 9 | 1 | -4 | 1 | -10 | 4
CCOC(=O)C1CCN(CCC(=O)Nc2cc(C)ccc2C)CC1 | -2 | 16* | -3 | 8 | 2 | -4
Nc1nc(NCCOCCO)nc(NCC2CCCO2)c1[N+](=O)[O-] (stereo not drawn) | 7 | 2 | -3 | 17 | -11 | -15
Cn1cnc2cc(NCc3ccccc3Cl)ccc21 | 2 | 2 | -11 | 8 | -8 | -6

Screens as filed in PubChem BioAssay.
